EP2 antag: human EP2 receptor antagonists, primary screen, TR-FRET cAMP, C6 glioma cells. Prostaglandin E2 receptor EP2 subtype (Homo sapiens), P43116. AID 1422, 2008. 0.52% of 260,000 active. inhibition, % at 25 µM. C6 glioma cells expressing human EP2; cells stimulated with saturating PGE2;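 active = percent inhibition above 40 after rounding to a whole number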;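 note: rat C6 glioma host cells with rolipram phosphodiesterase inhibitor present; the protocol text gives 20 µM as final concentration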
Target sequence (P43116 whole entry, looked up): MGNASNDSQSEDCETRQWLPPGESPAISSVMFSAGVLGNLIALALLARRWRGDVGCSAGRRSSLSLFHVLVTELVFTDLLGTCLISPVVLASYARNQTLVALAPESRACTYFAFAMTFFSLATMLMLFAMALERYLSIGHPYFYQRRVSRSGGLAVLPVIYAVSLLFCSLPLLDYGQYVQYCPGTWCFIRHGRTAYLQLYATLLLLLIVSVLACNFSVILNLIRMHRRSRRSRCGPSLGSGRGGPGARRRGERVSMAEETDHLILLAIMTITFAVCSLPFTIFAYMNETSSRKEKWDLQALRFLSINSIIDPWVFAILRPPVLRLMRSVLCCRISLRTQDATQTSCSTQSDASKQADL
CHT inh: inhibitors of human choline transporter CHT; B-score at 10 µM; 0.86% of 310,000 active; High affinity choline transporter 1 (Homo sapiens), Q9GZV3; CHT-expressing cells, membrane potential dye, choline response; stronger effect = lower value;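 active = B-score over 3 SD under the library average, and starting fluorescence ratio not unusually high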;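 note: choline stimulus applied at its EC90 after an EC20 pre-addition; B-score computed on integrated fluorescence ratio after choline addition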
EP2 modulator: EP2 receptor modulators, cAMP readout, primary screen, cell-based, HTRF cAMP, PGE2 stimulation. EP2-expressing cells, cAMP HTRF FRET, PGE2 co-stimulation. Prostaglandin E2 receptor EP2 subtype (Homo sapiens), P43116. 0.83% of 260,000 active. AID 940, 2007. induction, % at 25 µM;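 active = compounds whose cAMP rise, as percent of the full-agonist control response, exceeds 60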;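 note: rat C6 glioma line stably carrying human EP2 under a CMV promoter; the protocol text gives 20 µM as final concentration; 100% = response of wells given 1 µM PGE2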
CHT allo act: CHT positive allosteric modulators, primary screen, cell-based, membrane potential dye, choline EC20 | CHT-expressing cells; stronger effect = higher value; LV-AA mutant CHT in HEK293 cells | High affinity choline transporter 1 (Homo sapiens), Q9GZV3 | 0.49% of 310,000 active | B-score at 10 µM;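 active = initial fluorescence not abnormally high and integrated response B-score, plate-corrected, over 3 SD above library mean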
CHT act confirm: CHT activators, confirmation, cell-based, membrane potential dye, duplicate; CHT-expressing cells, membrane potential dye fluorescence (FDSS); % of choline EC20–EC90 response window; HEK293 expressing CHT LV-AA mutant; choline added at its EC20; shares compounds with CHT allo act; 91% of 2,500 active; AID 504833, 2011; activation, % at 10 µM;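 active = primary screen active, with duplicate mean activation above negative control mean plus 3 SD, cut at about 11% in these data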
HEK293 MP dye: membrane potential response in parental HEK293 cells, counter-screen for CHT activator project, cell-based, membrane potential dye; 62% of 2,500 active; ratio readout change at 10 µM, hits read low; shares compounds with CHT allo act; AID 623908, 2012; membrane potential dye fluorescence (FDSS); measured after EC20 choline addition;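 active = duplicate-averaged ratio beyond 3 SD from buffer wells, up or down, though filed actives are nearly all decreases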
Active calls of the source: *; i = inactive; x = not tested or not shown. Most compounds without a hit are left out; they make up all but 2% or so of the library.

SMILES	EP2 antag	CHT inh	EP2 modulator	CHT allo act	CHT act confirm	HEK293 MP dye
COc1ccc(N(C(=O)c2ccco2)C(C(=O)NC2CCCC2)c2cccs2)cc1OC (stereo unspecified)	13.0	i	20.4	i	x	x
Cc1nnc(N2CCC(C(=O)N3CCCCC3)CC2)c2nn(-c3ccc(Cl)cc3)c(C)c12	x	i	x	i	39.1*	i
COC(=O)c1c(NC(=O)Cc2cccs2)sc(C(=O)Nc2ccc(Cl)cc2)c1C	10.5	x	32.7	x	x	x
O=C(Nc1nc2ccsc2c(=O)s1)c1ccco1	8.8	i	10.5	i	x	x
COc1cc(CC(=O)N2CC[C@@H](c3ccccc3)[C@H](O)C2)cc(OC)c1OC	6.2	x	10.9	x	x	x
COc1ccc(-n2c(C)c(C)c3c(NCCCN(C)C)ncnc32)cc1	x	i	x	i	x	x
Clc1ccc(-c2c[n+](Cc3cccc(Cl)c3)c3n2CCC3)cc1	7.5	i	-57.2	8.14*	69.4*	-53.7*
Cc1cc2cc(CN(Cc3ccc4c(c3)OCO4)C(=O)c3cnccn3)c3nnnn3c2cc1C	14.2	i	-20.7	i	x	x
O=C(Cn1c(-c2ccccc2)c[n+]2ccsc12)c1ccc(Br)cc1	7.1	i	-1.2	i	41.8*	-33.9*
COCCCNC(=S)N1CCC(C(=O)c2ccc(C)cc2)CC1	13.6	x	-42.0	x	x	x
c1cc(-c2nnc(-c3ccncc3)o2)ccn1	1.7	i	4.4	8.74*	76.9*	-59.5*
COc1ccccc1-n1c(SCC(=O)Nc2ccc(C)c(C)c2)nnc1-c1cccnc1	11.9	x	6.3	x	x	x
Cc1[nH]ccc(=O)c1OCc1c(Cl)cccc1Cl	6.4	i	-4.3	i	x	x
Cc1ccc(C#CC[N+]2(CC#Cc3ccc(C)cc3)CCCCC2)cc1	2.4	i	-27.2	8.71*	18.4*	i
O=[N+]([O-])c1ccc(CSc2nnc(Cc3ccccc3)n2-c2ccc(F)cc2)cc1	4.7	i	13.7	i	20.8*	i
Cc1cc(NCCCn2ccnc2)n2nc(-c3ccc(F)cc3)cc2n1	5.9	i	-24.0	8.02*	41.5*	-71.2*
O=C(CCCN1CCC(O)(c2ccc(Br)cc2)CC1)c1ccc(F)cc1	x	i	x	i	60.1*	i
O=[N+]([O-])c1cccc(/C=N/Nc2nccnc2Cl)c1	5.6	i	-7.2	6.24*	40.7*	-37.2*
Cn1c(-c2cccc([N+](=O)[O-])c2)[n+](C)c2ccccc21	5.8	i	-11.3	i	x	x
COc1ccc(Nc2c(-c3ccc(C)cc3)nc3cnccn23)cc1	5.4	i	-65.0	i	49.4*	-27.9*
Cc1cc(C)n2c(Nc3ccc4c(c3)OCCO4)c(-c3ccccc3)nc2n1	10.8	i	33.9	10.7*	14.0*	-34.4*
CCOC(=O)c1ccc(NC(=O)CSc2nc(NC(=O)c3ccccc3)c3c(C)c(C)oc3n2)cc1	2.1	i	5.4	i	x	x
Cc1cc(C)c2[nH]c(=O)c(CN(Cc3cccnc3)Cc3nnnn3C3CCCCC3)cc2c1	7.9	x	15.8	x	x	x
CCOC(=O)[C@@H]1[C@H]2COc3ccc(Br)cc3[C@@H]2N2C(=O)N(c3ccccc3)C(=O)[C@@]12C	x	i	x	8.68*	20.5*	i
Cc1cccc2sc(N(CCCN(C)C)C(=O)c3ccco3)nc12	1.2	i	9.6	i	x	x
SMILES	EP2 antag	CHT inh	EP2 modulator	CHT allo act	CHT act confirm	HEK293 MP dye
NC(=O)c1ccccc1NC(=S)NC(=O)CCc1ccccc1	8.9	i	16.0	i	8.8	i
CCc1ccc(Nc2n[n+](-c3ccccc3)c(-c3ccc(SC)cc3)s2)cc1	x	i	x	10.9*	26.2*	i
COc1ccc(C)cc1Nc1n[n+](-c2ccccc2)c(-c2ccc(NC(C)=O)cc2)s1	x	i	x	i	x	x
COc1cccc(NC(=O)C(C)N2C(=O)c3ccccc3S2(=O)=O)c1 (stereo unspecified)	x	i	x	i	x	x
CCOC(=O)c1ccccc1NC(=O)COc1coc(CN2CCc3ccccc32)cc1=O	x	i	x	i	25.9*	i
Cc1ccc(OCCCCn2c(CCCO)nc3ccccc32)cc1	11.8	x	-84.6	x	x	x
CCCn1c(SCC(=O)Nc2cccc(C)c2C)nnc1-c1ccoc1C	8.7	x	28.3	x	x	x
COc1ccccc1N(CC(=O)N1CCN(C)CC1)S(=O)(=O)c1ccc(C)cc1	6.3	x	-31.0	x	x	x
Cc1c2cnn(CC(=O)NCCCN3CCCCC3)c(=O)c2c(C)n1Cc1ccccc1	x	i	x	i	x	x
COc1cc(OC)c(OC)cc1/C=N/NC(=O)C[n+]1ccccc1	6.1	i	0.5	i	51.3*	-41.8*
Cc1cc(-c2ccccc2)nc2cc(C(=O)N3C(C)CCCC3C)nn12 (stereo unspecified)	18.3	x	6.5	x	x	x
C(=C\c1ccccc1)/CSc1nnc(-c2ccccc2)n1Cc1ccco1	5.1	i	25.4	i	x	x
COc1ccc(CN(Cc2cc3c(C)cc(C)cc3[nH]c2=O)C(=O)Nc2ccc(OC)cc2)cc1	7.5	x	10.4	x	x	x
CN(C)c1cccc2c(C=C(C#N)C#N)ccc(N(C)C)c12	2.5	i	-15.1	10.5*	56.8*	-72.9*
CCOC(=O)c1c(C)n(-c2ccccc2)c2ccc(OCCN(C)C)cc12	x	i	x	i	31.4*	i
COc1ccc(-c2nnc(SCC(=O)N3c4ccccc4Sc4ccccc43)o2)cc1	2.5	i	-2.3	i	x	x
CCN(CC)CCNc1cc(C)nc2c1C(=O)C(=O)C=C2N1CCCCC1	9.3	i	-4.7	7.33*	64.5*	-66.1*
CCN(CC)c1nc2c(c(=O)n(C)c(=O)n2C)n1Cc1ccc(Cl)cc1	20.1	x	8.9	x	x	x
Cc1ccc(CNc2ncc(-c3ccc4c(c3)OCO4)n2C)cc1	1.4	i	-18.6	6.59*	24.6*	-31*
CCN(CC)CCCNc1nc(CN2CCOCC2)nc2sc3c(c12)CCC3	6.3	i	-47.8	7.75*	59.1*	-56.7*
Cc1cc(N2CCN(C)CC2)nc2ccc(NC(=S)NCCCN3CCc4ccccc4C3)cc12	7.5	i	-75.6	i	x	x
Cc1cc(/C=C2/C(=N)N3C(=NC2=O)SN=C3S(C)(=O)=O)c(C)n1-c1ccccc1F	9.3	i	10.7	7.61*	-16.6	i
COc1ccc(C2N(C(=O)CN3CCCC3)CCCN2S(=O)(=O)c2ccccc2)cc1 (stereo unspecified)	x	i	x	i	x	x
N#Cc1c(N)oc(-c2ccco2)c1-c1ccco1	15.3	i	-40.0	8.2*	10.3*	i

Screening results (PubChem)
